# Screening results (PubChem)
# Sampled rows, rich in hits. Any-hit rate of the full collection: about 11%.
# Tau fluor cs = counter-screen for tau fibril formation inhibitors. tau K18 P301L Alexa594 fluorescence, heparin fibrillization. Potency, µM (doses to about 57.7 µM), for the others: top-dose activity change, negative = decrease. actives 0.93% (n = 280,000); note: potency is the fitted concentration of half-maximal effect; nearly all actives have a fitted effect of over 55% in size
#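 Human K18 P301L tau (15 uM unlabeled plus 0.24 uM Alexa 594-labeled, final) in 100 mM sodium acetate pH 7 was mixed with compound and 20 uM heparin and incubated 6 hr at 37 C.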
# G9a inh = G9a (human) methyltransferase inhibition. Q96KQ7. G9a H3K9 monomethylation, AlphaScreen, 2 h. Potency, µM (series often up to 102 µM), for the others: at the highest dose activity, negative = inhibition, usual class: inhibitors. actives 8.8% (n = 350,000). AID 504332; note: potency is the fitted concentration of half-maximal effect; nearly all actives have a fitted effect of over 75% in size
# Target sequence (Q96KQ7 913-1193 limits assumed): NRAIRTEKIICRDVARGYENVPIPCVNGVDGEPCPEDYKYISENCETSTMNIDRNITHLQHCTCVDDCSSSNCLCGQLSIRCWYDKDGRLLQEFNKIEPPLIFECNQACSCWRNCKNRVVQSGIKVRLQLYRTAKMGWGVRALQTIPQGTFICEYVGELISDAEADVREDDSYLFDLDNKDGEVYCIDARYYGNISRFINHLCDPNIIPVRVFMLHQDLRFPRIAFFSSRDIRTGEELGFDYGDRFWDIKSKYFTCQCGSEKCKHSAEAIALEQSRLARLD
#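 Compounds were preincubated with 20 nM G9a for 15 min, after which biotinylated H3K9 peptide (500 nM) and SAM (20 uM) started a 2 h room-temperature reaction. Monomethylated product was quantified by antibody-based AlphaScreen chemiluminescence.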
# Tau fibril FP = blocks human tau fibril formation measured by polarization; Potency, µM (series often up to 57.7 µM), without a hit: at the top dose activity, negative = inhibition, usual class: inhibitors; actives 0.39% (n = 280,000); AID 1468; K18 P301L tau heparin fibrillization, Alexa594 FP, 6 h; P10636; note: potency is the fitted concentration of half-maximal effect; nearly all actives have a fitted effect of over 55% in size
# Target sequence (P10636 561-689 P618L limits assumed): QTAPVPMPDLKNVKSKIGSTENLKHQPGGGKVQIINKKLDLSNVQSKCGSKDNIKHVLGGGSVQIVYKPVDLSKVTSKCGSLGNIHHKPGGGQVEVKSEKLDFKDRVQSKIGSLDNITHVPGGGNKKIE
#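 Quantitative HTS format: compounds meet 15 uM recombinant K18 P301L tau and Alexa 594-tau tracer in 100 mM sodium acetate pH 7; 20 uM heparin triggers fibrillization at 37 C over 6 hr; FP gives the signal.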
# Sfp inh = inhibitors of Bacillus subtilis Sfp phosphopantetheinyl transferase; Potency, µM, for inactives: largest response in the series, negative = inhibition, actives largely listed as inhibitors; AID 1490; actives 3.5% (n = 310,000); Biochemical Sfp PPTase activity, qHTS; Q9F4F7;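 note: the enzyme is Sfp with the accession as filed and its product quenches rhodamine fluorescence; potency is the fitted concentration of half-maximal effect; 0% = enzyme reaction without inhibitor and -100% = no enzyme wells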
#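 Reaction rates are the 30-min fluorescence difference (ex 525, em 598 nm) in wells containing 15 nM Sfp, 5 uM rhodamine-CoA and 12.5 uM BHQ-2-YbbR at pH 7.6 with 10 mM MgCl2.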
# Coupling enz = counter-screen for Giardia aldolase inhibitors: coupling enzyme system. actives 0.67% (n = 290,000). coupling enzyme system counterscreen, AmpLite Red fluorescence. activity change, negative = inhibition, % at 58.2 µM, hits read low. AID 2472; in the data active = activity change below about -30%
#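 Coupling enzymes only (glyceraldehyde-3-phosphate) + compound, at 57.5 uM final, 10 min RT; add substrate/coupling/AmpLite Red mix, 20 min RT; fluorescence ex 525/em 598 nm. Actives flag coupling-system interference.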
# Tau ThT inhib = blocks human tau fibril formation measured by thioflavin T; P10636; recombinant tau K18 P301L (four-repeat tau fragment), heparin-induced fibrillization, ThT fluorescence; Potency, µM (highest dose often 57.4 µM), inactives show at the top dose activity, negative = inhibition, usual class: inhibitors; actives 2.1% (n = 270,000); AID 1460; note: potency is the fitted concentration of half-maximal effect; nearly all actives have a fitted effect of over 55% in size
#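 Tau K18 P301L fragment (15 uM unlabeled plus 0.24 uM Alexa 594-labeled) in 100 mM sodium acetate pH 7 with compound, fibrillization induced by 20 uM heparin for 6 hr at 37 C. Thioflavin T (30 uM) added, fluorescence read after 1 hr (ex 450, em 510 nm).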
# Numbers without * were called inactive; ? = inconclusive; · = not tested or not shown; [ ] = remark or other dose. Unless noted, calls come from the whole dose curve; as a rule, active = well fitted curve in the direction sought with a large enough effect; inconclusive = small, poorly fitted or top-dose-only effect, or another doubt; inactive = no such curve, though single readings can be large; an effect the other way counts as inactive or inconclusive. Unless noted, % is set by controls: 0 for no effect and ±100 for the full control effect.
SMILES,Tau fluor cs,G9a inh,Tau fibril FP,Sfp inh,Coupling enz,Tau ThT inhib
O=C(Cc1n[nH]c(=O)c2ccccc12)OCC(=O)c1ccc(F)cc1,·,-30%,·,·,·,·
CC(=O)OCON[N+]([O-])=NC(C)C,·,·,·,-1%,-19,·
Cc1cc(C)cc(N2C(=O)CS(=O)(=O)C23C(=O)N(C)c2ccccc23)c1 (centres undefined),-5%,?,-8%,·,·,-5%
O=[N+]([O-])c1cc2c(cc1/C=N/n1cnnc1)OCO2,-5%,?,2%,3%,0,-4%
CC(=C\C(=O)O)/C(=C\c1cccc2ccccc12)C(=O)O,-6%,7%,-7%,9%,14,-5%
Cc1ccc(NC(=O)CN2C(=O)N/C(=C/c3cc(C)n(-c4cccc(C(=O)O)c4)c3C)C2=O)cc1,-5%,13µM*,-3%,?,3,?
COc1cccc(Cn2c(=O)n(Cc3ccccc3)c(=O)c3c2c2cc(OC)ccc2n3C)c1,-9%,-1%[59 µM],2%,·,·,2%
COc1ccccc1N1CCN(/N=C/c2ccc(O)c(O)c2)CC1,?,-120%[12.7 µM],-11%,22µM*,-6,?
Cc1cccc2sc(N(CCCN(C)C)C(=O)COc3ccccc3)nc12,-19%,?,?,·,·,8%
COc1ccc(C(C)(C)C)cc1NC(=O)Nc1ccc2c(c1)OCO2,14µM*[quencher],?,?,3%,0,?
CC1=NN(C(N)=S)C(=O)C1N=Nc1cccc(C(=O)O)c1 (centres undefined),·,0.71µM*,·,45µM*,2,·
CCOC(=O)c1ccccc1NC(=O)C(=O)Nc1ccc2nc3n(c(=O)c2c1)CCCCC3,-15%,30%[59 µM],0%,·,·,-13%
COc1cccc(/C=N/Nc2ccc(S(=O)(=O)O)cc2)c1O,-5%,2.2µM*,-16%,?,0,?
Cc1ccc(C(=O)CSc2nc3ccccc3c(=O)[nH]2)cc1,-13%,45µM*,-12%,-2%,-5,-16%
CCC(=O)N1c2ccccc2NC2=C(C(=O)CC(C)(C)C2)C1c1cccnc1 (centres undefined),-11%,6%,-5%,9%,3,-4%
CN(C)/C=C(\C=N\OCc1ccc(Cl)cc1Cl)C(=O)Nc1ccc(Cl)c(Cl)c1,16µM*[quencher],27%[59 µM],-7%,18%,3,?
O=C(CNCc1ccccc1)Nc1ccccc1-c1ccccc1,1%,6%,3%,10%,-1,3%
COc1ccc(-c2nnc(SCC(=O)NCc3ccco3)o2)cc1,-10%,?,-3%,-24%,4,-15%
Oc1c(N=NC(=S)Nc2ccccc2F)c2ccccc2n1Cc1ccc(Cl)cc1,-29%,10µM*,9%,2%,-2,?
CC1(C)CC(=O)C2=C(C1)N(Cc1ccco1)C(=O)C2(NC(=O)C1CCCCC1)C(F)(F)F (centres undefined),3%,-43%[12.7 µM],4%,25µM*,-5,-7%
CCCn1c(SCC(=O)c2cc(C)c(C)cc2C)n[nH]c1=O,-19%,11µM*,-5%,11%,-3,?
Cc1n[nH]c(=S)n1Cc1ccccc1,0%,35µM*,-1%,-1%,2,2%
CCNC(=O)c1c(NC(=O)c2cc(=O)c3ccc(C)c(C)c3o2)sc2c1CCCC2,-5%,-3%[59 µM],3%,·,·,-1%
CN1CCN(C(=O)c2cc3nc(-c4ccc(F)cc4)cc(C(F)(F)F)n3n2)CC1,1%,15%[59 µM],3%,-10%,-1,-3%
CCCC(=O)NNc1c2ccccc2nc2ccccc12,-21%,9%[59 µM],5%,-1%,2,?
SMILES,Tau fluor cs,G9a inh,Tau fibril FP,Sfp inh,Coupling enz,Tau ThT inhib
CC1CCN(C(=S)c2cn(Cc3ccccc3F)c3ccccc23)CC1,-27%,-8%[59 µM],3%,-5%,-3,-16%
COc1ccc(C(=O)Nc2sc3c(c2C#N)CCN(C(C)=O)C3)cc1,-11%,50µM*,-7%,-11%,-14,?
CC1CCCN(Cc2ccc(OCc3ccccc3)cc2)C1 (centres undefined),·,·,·,10%,1,·
CC(=O)N1CCN(S(=O)(=O)c2ccc(S(=O)(=O)NC3CCCCC3)cc2)CC1,·,50µM*,·,8%,4,·
CN(C)c1nc2ccccc2c(N)c1-c1ccccc1,0%,4µM*,2%,79µM*,2,3%
COc1ccc(C2C(C(=O)c3ccco3)=C(O)C(=O)N2CCCn2ccnc2)c(OC)c1 (centres undefined),·,50µM*,·,-19%,-4,·
COc1ccccc1N1CCN(CCCNC(=O)c2nnc(Cc3c(F)cccc3Cl)o2)CC1,-13%,-5%[59 µM],-4%,·,·,-6%
O=C(CNC(=O)c1ccc(Br)cc1)N=Nc1c(O)[nH]c2ccc([N+](=O)[O-])cc12,·,?,·,23%,-4,·
O=C(CCC(=O)c1ccc(F)cc1)NCC1(N2CCCCC2)CCCCC1,·,-4%[2.33 µM],·,·,·,·
O=C(c1cccs1)N1N=C(c2ccccc2)CC1c1ccc(O)cc1 (centres undefined),?,?,?,20µM*,2,-8%
Cc1[nH]c2ccc(Br)cc2c1CCNC(=O)c1cc2ccccc2oc1=O,?,-3%[59 µM],?,·,·,?
COC(=O)c1ccc(C)c(NC(=O)CCc2ccc(OC)cc2)c1,-1%,-6%[59 µM],8%,89µM*,3,6%
CC(=O)N(Cc1cc(=O)[nH]c2ccccc12)c1ccccc1,-7%,?,2%,8%,-1,-7%
Cc1ccccc1CN1CCN(C(=O)c2cc(-c3ccncc3)nc3ccccc23)CC1,·,35µM*,·,?,·,·
CCOc1ccc(S(=O)(=O)N2CCC(C(=O)Nc3cc(S(C)(=O)=O)ccc3Cl)CC2)cc1,·,32%[12.7 µM],·,·,·,·
Cc1ccc(C(=O)OCC(=O)N(CC(C)C)c2c(N)n(Cc3ccccc3)c(=O)[nH]c2=O)s1,·,79µM*,·,7%,·,·
Cc1ccc(S(=O)(=O)CC(O)COc2ccc(C#N)cc2)cc1 (centres undefined),7%,23%[59 µM],3%,6%,-1,2%
O=C(O)CCN1C(=O)S/C(=C\c2cccnc2)C1=O,-9%,71µM*,-15%,11%,3,-12%
CC(=O)Nc1ccc(C(=O)Nc2ccc(S(=O)(=O)N3CCOCC3)cc2)cc1,·,·,·,2%,-1,·
O=C(C1CCCN(S(=O)(=O)c2cc(Cl)ccc2Cl)C1)N1CCOCC1 (centres undefined),·,2%,·,4%,0,·
Cc1ccc(S(=O)(=O)Cn2nnnc2C(C(C)C)N2CCC(O)CC2)cc1 (centres undefined),·,9%,·,5%,0,·
